From the supplement of paper PMC13380429

System: Vero E6 infected with SARS-CoV-2
Assay: inhibition of SARS-CoV-2 cytopathic effect; higher = more antiviral protection, active = above 15
Settings: 48 h

Measured: inhibition of SARS-CoV-2 cytopathic effect

NC(=O)c1ccc(I)c([N+](=O)[O-])c1 [iniparib]
inactive: 1 nM 0.64% | 8.33 nM 1.76% | 100 nM 0.16% | 833.33 nM 2.29% | 10000 nM 3.53%

CCc1nn(CCO)c(CC)c1Oc1cc(C#N)cc(C#N)c1 [lersivirine]
inactive: 1 nM 2.25% | 8.33 nM 2.52% | 100 nM 2.57% | 833.33 nM 0.87% | 10000 nM 2.19%

COc1cc(N2CCC(N3CCN(C)CC3)CC2)ccc1Nc1ncc(Cl)c(Nc2ccccc2P(C)(C)=O)n1 [brigatinib]
inactive: 1 nM 0.45% | 8.33 nM -1.85% | 100 nM -2.21% | 833.33 nM -0.42% | 10000 nM -5.17%

CN1CCC2=C(C1)C(c1ccccc1)c1ccccc12 (stereo not given) [phenindamine]
inactive: 1 nM -1.14% | 8.33 nM -0.54% | 100 nM 0.73% | 833.33 nM 2.57% | 10000 nM 1.5%

CN1C(=O)N(c2cc(Cl)cc(Cl)c2)C(=O)[C@]12CN(c1ccc(C(=O)O)cn1)C[C@H]2c1ccc(C#N)cc1
inactive: 1 nM 1.7% | 8.33 nM 0.43% | 100 nM 1.42% | 833.33 nM 1.84% | 10000 nM 1.57%

O=[N+]([O-])c1cc([N+](=O)[O-])c(/C=C/c2ccc(Cl)c(Cl)c2)cc1/C=C/c1ccc(Cl)c(Cl)c1
inactive: 1 nM 2% | 8.33 nM 1.02% | 100 nM -3.12% | 833.33 nM -5.26% | 10000 nM -2.22%

COc1ccccc1N1CCN(CCN2C(=O)c3ccccc3C(C)(C)C2=O)CC1
inactive: 1 nM 0.16% | 8.33 nM -2.9% | 100 nM 2.69% | 833.33 nM -0.3% | 10000 nM 0.21%

CCOc1ccccc1C(=O)O [2-ethoxybenzoic-acid]
inactive: 1 nM 2.67% | 8.33 nM 3.72% | 100 nM 4.26% | 833.33 nM 0.66% | 10000 nM -0.66%

COC(=O)/C=C/c1cccc(N(Cc2ccc(-c3ccc(N(C)C)cc3)cc2)C(=O)C2CCCCC2)c1 [fexaramine]
inactive: 1 nM -0.19% | 8.33 nM 0.37% | 100 nM -0.24% | 833.33 nM 2.29% | 10000 nM 1.78%

C=CCN1C[C@H](C)N([C@H](c2ccc(C(=O)N(CC)CC)cc2)c2cccc(O)c2)C[C@H]1C
inactive: 1 nM 0.51% | 8.33 nM 2.94% | 100 nM -0.07% | 833.33 nM -0.38% | 10000 nM -1.22%

CN1Cc2c(C(=O)OC(C)(C)C)ncn2-c2ccsc2C1=O
inactive: 1 nM 2.57% | 8.33 nM 3.55% | 100 nM 1.79% | 833.33 nM 1.66% | 10000 nM -0.64%

CCCNC(=O)Nc1ccc(Oc2ncnc3cc(OC)c(OC)cc23)cc1Cl
inactive: 1 nM 0.58% | 8.33 nM 0.62% | 100 nM 1.2% | 833.33 nM 0.47% | 10000 nM -2.74%

CSc1ccc(OCc2ncc([N+](=O)[O-])n2C)cc1 [fexinidazole]
inactive: 1 nM -1.82% | 8.33 nM -1.7% | 100 nM -1.88% | 833.33 nM -3.53% | 10000 nM -0.36%

Cc1cccc(Oc2nc3c(C)cccn3c(=O)c2/C=C(\C#N)c2nc3ccccc3s2)c1
inactive: 1 nM -0.1% | 8.33 nM 1.16% | 100 nM 0.8% | 833.33 nM 3.43% | 10000 nM 0.62%

CCN(CC)CCOc1ccccc1C(=O)CCc1ccccc1 [etafenone]
inactive: 1 nM 1.2% | 8.33 nM 0.17% | 100 nM -0.61% | 833.33 nM 0.23% | 10000 nM -3.07%

CC1COc2c(N3CCN(C)CC3)c(F)cc3c(=O)c(C(=O)O)cn1c23 (stereo not given) [ofloxacin]
inactive: 1 nM 1.97% | 8.33 nM 0.365% | 100 nM 0.065% | 833.33 nM -0.975% | 10000 nM 1.25%

COc1cc(OC)nc(O[C@H](C(=O)O)C(OC)(c2ccccc2)c2ccccc2)n1 [darusentan]
inactive: 1 nM 0.26% | 8.33 nM -0.2% | 100 nM 0.62% | 833.33 nM -2.26% | 10000 nM -0.49%

Cc1cc(C)cc(C(=O)NOCCCCCC(=O)NO)c1
inactive: 1 nM 2.07% | 8.33 nM -0.95% | 100 nM -1.04% | 833.33 nM -9.5% | 10000 nM -23.1%

COc1cc(C(=O)N2CCOCC2)cc(OC)c1OC [trimetozine]
inactive: 1 nM 0.84% | 8.33 nM 0.93% | 100 nM 1.16% | 833.33 nM 4.1% | 10000 nM 2.28%
